Reference: PubChem BioAssay (NCI)
About 83,000 compounds went through this panel and 20% of them were active in at least one assay; those are over-represented in the sample as a whole.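 Percent growth is the endpoint: 0 to 100 indicates growth inhibition (40 means 60% inhibition), 0 means no net growth, and negative values indicate cell death.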 Activity calls are given as the source filed them. Rule for the calls: active = growth percent below 10; inactive = the rest.

Test system: OVCAR-4 ovarian
Experiment: NCI-60 one-dose screen, 48 h (100 = growth as untreated, 0 = no growth, -100 = all killed)
Settings: 10 µM unless noted

Structure (SMILES) | growth
COc1ccc(-c2n[nH]nc2-c2cc3ccccc3s2)cc1O | 52.4% (inactive)
Nc1c(C(=O)Nc2cccc(Br)c2)sc2nc3c(cc12)C(=O)CCC3 | 77.2% (inactive)
COc1cc(/C=N/Nc2ncnc3c2c(C)nn3-c2ccc(F)cc2)ccc1O | 90.3% (inactive)
Nc1ccccc1NC(=O)c1ccc(CN2CCC/C(=C\c3ccccn3)C2=O)cc1 | 47.6% (inactive)
Cc1ccccc1-c1nc(C(Cl)Cl)nc2cc(-c3ccccc3)nn12 | 77.5% (inactive)
N#CC1=C(N)Oc2ccc3ccccc3c2C1c1ccccc1 (stereo not given) | 73.6% (inactive)
Cc1csc(-c2ccc3c(c2)COC3(CCCN(C)C)c2ccc(F)cc2)c1 (stereo not given) | 45.9% (inactive)
COc1ccc(C2C(C#N)=C(N)Oc3c2sc2c(F)cccc32)cc1 (stereo not given) | 65.7% (inactive)
CCCCCCCCNc1cccc2c1C(=O)c1ccccc1C2=O | 103% (inactive)
CC1(C)CC[C@]2(CO)CC[C@]3(C)C(=CC[C@@H]4[C@@]5(C)CC[C@H](NCO)C(C)(C)[C@@H]5CC[C@]43C)[C@@H]2C1 | -32.5% (active)
CNC(=O)c1cc(Oc2ccc3nc(NC(=O)Nc4ccc(Cl)cc4)sc3c2)ccn1 | 13% (inactive)
NCCn1cc(-c2nc(-c3c[nH]c4ncccc34)cs2)c2ccccc21 | 68.2% (inactive)
COc1cc(-c2cc(-c3nc4cc(Cl)c(Cl)cc4[nH]3)[nH]n2)cc(OC)c1OC | 52.5% (inactive)
CC1(n2nnnc2N2CCCN(c3ncccc3N)CC2)CCC1 | 97.2% (inactive)
C=CC(=O)N[C@H](Cc1ccc(-c2cc(Cl)cc(Cl)c2)cc1)[C@H](O)[C@@H](O)C(=O)O | 96.9% (inactive)
